# Only some compounds are listed: those with a hit (about 4.1% of all), similar ones and a draw of the others.
# ABHD5 PLIN5 PPI: inhibitors of human ABHD5-perilipin-5 interaction. 360,000 tested, 0.78% active. inhibition, % at 4 µM. AID 602281. Split G. princeps luciferase complementation, luminescence, 4 h. Q00G26+Q8WTS1;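 active = inhibition above the mean inhibition across every tested compound plus 3 SD, cut at about 22% in these data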;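 note: 0% = DMSO only wells and the 100% control is not disclosed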
# LEDGF integ inh: blocks HIV-1 LEDGF/p75-dependent DNA integration; TR-FRET IN-LEDGF/p75 DNA integration, Eu/Cy5; inhibition, % at 3.7 µM; 370,000 tested, 0.64% active; AID 743269;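 active = inhibition above the screen-wide mean plus 3 SD, cut at about 13% in these data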;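 note: signal is the Cy5 over europium emission ratio at 671 and 618 nm; 0% = plate median of compound wells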
# MBD2 inh: blocks human MBD2 binding to methylated DNA. Q9UBB5. TR-FRET, MBD2 binding to methylated oligonucleotide. inhibition, % at 4.4 µM. 370,000 tested, 0.31% active; in the data active = inhibition above about 13%
# PRMT1 inh: PRMT1 (human) inhibition, primary screen; Q99873; inhibition, % at 2.79 µM; AID 652257; recombinant PRMT1, activity-based probe fluorescence polarization; 370,000 tested, 1.3% active;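 active = inhibition above about 21% made by adding two undisclosed values, limit read from the data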
# Target sequence (Q99873 whole entry, looked up): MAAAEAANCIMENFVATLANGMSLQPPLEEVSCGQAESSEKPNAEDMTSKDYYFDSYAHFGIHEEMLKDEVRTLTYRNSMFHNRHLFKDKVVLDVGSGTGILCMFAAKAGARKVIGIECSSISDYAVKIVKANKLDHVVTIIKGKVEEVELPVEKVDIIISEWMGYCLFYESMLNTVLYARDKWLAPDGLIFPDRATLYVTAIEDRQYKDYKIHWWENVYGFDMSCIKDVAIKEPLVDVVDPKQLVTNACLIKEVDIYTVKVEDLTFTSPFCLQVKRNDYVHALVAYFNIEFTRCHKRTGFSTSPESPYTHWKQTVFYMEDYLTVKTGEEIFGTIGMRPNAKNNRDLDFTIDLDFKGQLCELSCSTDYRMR
# rCAG RNA binder: binds r(CAG) RNA repeats; 370,000 tested, 1.3% active; r(CAG) RNA repeat, TO-PRO-1 dye displacement fluorescence; inhibition, % at 3 µM;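 active = inhibition above the plate cutoff, the mean of all test compounds on that plate plus 3 SD, cut at about 35% in these data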;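 note: 0% = DMSO alone and 100% = 100 µM mitoxantrone as full dye displacement; higher means more dye released from RNA so lower well fluorescence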
# UHRF1 MBD2 ctr: blocks human UHRF1 binding to methylated DNA; Q96T88; inhibition, % at 4.4 µM; 370,000 tested, 0.75% active; UHRF1 binding to methylated oligo, TR-FRET; in the data active = inhibition above about 21%;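 note: UHRF1 SRA domain binding a hemimethylated CpG hairpin DNA probe; 0% = median of test compound wells and 100% = reference inhibitor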
# IN multimer up: activates HIV-1 integrase multimerization in LEDGF counter-screen. activation, % at 7.7 µM. TR-FRET HIV-1 integrase multimerization, biochemical. AID 1053131. 2,000 tested, 17% active. shares compounds with LEDGF integ inh; in the data active = activation above about 8.9%
# TRFRET interf: TR-FRET optical interference, LEDGF/p75 integration counter-screen | shares compounds with LEDGF integ inh | TR-FRET optical interference counterscreen, HIV-1 IN multimerization | inhibition, % at 7.7 µM | 2,000 tested, under 10 active;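 active = inhibition above the mean over all tested compounds plus 3 SD, which no compound reached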;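 note: 0% = integrase with antibodies and DMSO and 100% = antibodies without integrase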
# IN-LEDGF confirm: LEDGF/p75-dependent HIV-1 integration inhibition, confirmation. shares compounds with LEDGF integ inh. TR-FRET LEDGF/p75-dependent HIV-1 integration, biochemical. inhibition, % at 3.7 µM. 2,000 tested, 36% active. AID 1053136; in the data active = inhibition above about 14%
# The depositor's hits bear a star; · = not tested or not shown.
SMILES,ABHD5 PLIN5 PPI,LEDGF integ inh,MBD2 inh,PRMT1 inh,rCAG RNA binder,UHRF1 MBD2 ctr,IN multimer up,TRFRET interf,IN-LEDGF confirm
COc1ccc(S[C@]2(C(=O)N3CCOCC3)CC(=O)N(C(=O)/C=C/c3ccccc3)[C@@H]2c2ccc(OC)cc2)cc1,·,5,0,11,10,-1,·,·,·
CCOC(=O)c1c(C)[nH]c(N=Nc2cc(C(=O)O)cc(C(=O)O)c2)c1C,-2,14*,-1,0,20,11,9,-45,2
O=C1C=C(Nc2cccnc2)c2ccccc2C1=O,-29,29*,-26,1,6,1,4,-14,55*
N#CC(CC(=O)OCc1ccccc1)NC(=O)OCc1ccccc1 (centres undefined),-4,33*,1,0,-1,0,-1,6,-3
CCc1nnc(N/N=C/c2ccccc2Cl)n1N,-32,46*,-4,5,-2,9,0,-1,-1
CC(=O)Nc1ccc(-c2ccnc3c2CC(C(=O)Nc2ccc(Cl)c(C(F)(F)F)c2)O3)cc1 (centres undefined),-1,37*,-1,-1,6,1,0,-1,-1
Cc1cc(Nc2cc(Cl)cc(Cl)c2)cc(=O)n1-c1cc(Cl)cc(Cl)c1,·,2,2,-1,6,1,·,·,·
COc1c(NC=O)c2c(c([N+](=O)[O-])c1OC)C(=O)OC2,-2,14*,-5,-3,3,4,0,0,-1
N#CC1=C(N)Oc2cc(O)c(C=Nc3ccccc3)cc2C1c1ccccc1 (centres undefined),-4,20*,2,-2,4,-1,3,-15,19*
O=[N+]([O-])c1cc([N+](=O)[O-])c2nonc2c1Nc1ccc(O)cc1,-17,15*,-13,8,8,-3,6,-20,3
O=C1NC(c2ccc3c(c2)OCO3)c2c(-c3ccccc3)n[nH]c21 (centres undefined),·,-1,0,-1,5,3,·,·,·
CCOc1ccc(C(=O)NCC(=O)OCc2c(C)noc2C)cc1,-3,1,-1,0,-3,-1,·,·,·
CC(=O)N1CCC(N2CCN(c3ccccc3F)CC2)CC1,4,40*,4,-3,-3,6,1,-5,-3
COc1ccccc1NC(=O)CSc1c2c(nc3ccccc13)CCC2,1,-4,-2,3,-3,1,·,·,·
CCOc1cc(/C=C2/C(=N)N3N=C(CC)SC3=NC2=O)ccc1OC(=O)c1ccco1,3,-1,2,-1,22,2,·,·,·
Cc1nc2cc(NC(=O)N3CCN(c4ccccn4)CC3)ccc2o1,1,1,0,2,-3,-7,·,·,·
Cc1oc(CC(C)C)cc1C(=O)Nc1ccc(C(=O)O)cc1,3,16*,2,-3,5,2,1,-5,-7
CCCN(CCC)CCN1CCN(C(=O)[C@H](CCc2ccccc2)NC(=O)[C@H]2O[C@@H](n3cnc4c(N)ncnc43)[C@H](O)[C@@H]2O)CC1,·,-4,5,1,-3,2,·,·,·
Cc1ccc(-n2c(SCC(=O)N/N=C/c3ccccc3OCC(=O)O)nc3ccccc3c2=O)cc1,-3,68*,-2,-1,23,-2,0,-1,3
COc1ccc(NC(=O)NCCCN2CCN(c3ccc(F)cc3)CC2)cc1OC,·,-3,-2,-3,3,1,·,·,·
Nc1cc(N)cc(C(=O)c2ccccc2)c1,-19,21*,-12,1,23,-4,2,-9,-1
O=C(NCc1ccncc1)C1CCN(S(=O)(=O)c2cc(Cl)ccc2Cl)CC1,2,20*,-1,4,1,1,0,-1,-8
CN1c2ccccc2C(C)(C)C12C=Nc1c(cc(N3CCOCC3)c3ccccc13)O2 (centres undefined),-44,14*,-7,0,8,8,2,-6,-1
C=CCc1cc(C=Nc2ccc(N3CCOCC3)cc2)cc(OCC)c1O,-19,25*,-3,1,-2,2,5,-17,-14
CCCCOCCCNC(=O)C[C@H]1C[C@@]2(C(=O)OC)C(=C[C@H](C(C)(C)C)O[C@@H]2C)N(Cc2ccc(Cl)cc2Cl)C1=O,·,20*,-6,2,9,-1,0,-2,-7
SMILES,ABHD5 PLIN5 PPI,LEDGF integ inh,MBD2 inh,PRMT1 inh,rCAG RNA binder,UHRF1 MBD2 ctr,IN multimer up,TRFRET interf,IN-LEDGF confirm
O=Nc1ccc(Br)cn1,·,0,-11,11,1,-8,·,·,·
O=S(=O)(N[C@@H]1CCCC[C@@H]1N1CCOCC1)c1ccc(Cl)cc1,·,0,2,0,·,-2,·,·,·
N#Cc1ccc(-c2ccco2)nc1SCc1ccccc1,4,0,0,0,13,5,·,·,·
NC(=O)C1CCCN(CC(O)COCc2ccc(Cl)cc2)C1 (centres undefined),5,78*,1,-3,-1,-3,1,-2,-2
CCC(=O)NC1=C(NC(C)c2ccccc2)C(=O)c2ccccc2C1=O (centres undefined),-9,1,-6,-1,-4,12,·,·,·
CCCCCCCCN1C(=O)[C@@H](CC(=O)NCc2cccc(C(F)(F)F)c2)C[C@@]2(C(=O)OC)C1=C[C@H](C(C)C)O[C@@H]2C1CC1,·,3,-6,-1,13,-1,·,·,·
O=C(N[C@@H](Cc1cccnc1)C(=O)N1CCC[C@H]1C(=O)NC1CCCC1)c1cccs1,·,-3,-1,6,2,3,·,·,·
N#CN1CCC(NS(=O)(=O)c2ccc(F)cc2)C1 (centres undefined),·,-4,-1,0,·,-2,·,·,·
S=C(Nc1ccc(I)cc1)OC1CCC12CCC(c1ccccc1)CC2 (centres undefined),·,-4,3,4,17,-1,·,·,·
CCc1nc(SCC(=O)N2CCc3ccccc32)c2oc3ccccc3c2n1,6,14*,-5,-2,-4,0,0,-3,-1
Cc1ccc(CNC(=O)/C=C/c2cccs2)cc1,-4,25*,1,-1,-2,-4,4,-14,-5
COc1ccc(S(=O)(=O)N2CCOCC2)cc1NC(=O)CSc1n[nH]c(=O)n1C1CC1,1,71*,-1,-2,4,1,1,-3,2
O=[N+]([O-])c1ccc(Sc2nc3ccccc3[nH]2)c(Cl)c1,·,2,-5,0,4,5,·,·,·
